Experimental data reported in the supplement of paper PMC11732987, “Enantioselective OTUD7B fragment discovery through chemoproteomics screening and high-throughput optimisation” (Communications Chemistry, 2025).

Columns and labels:
Test in all cases: log2 ratio of Biotin-Ahx-Ub-VS probe labelling (fragment/DMSO); higher = less target engagement (more negative = stronger competition), active = hit call of the paper (q ≤ 0.05, log2 ratio ≤ -1)
Settings in all cases: compound concentration: 200 uM; treatment time: 3 h
USP34 = USP34 (UniProt Q70CQ2)
USP34, sequence (Q70CQ2 whole entry, the tested form may be a part): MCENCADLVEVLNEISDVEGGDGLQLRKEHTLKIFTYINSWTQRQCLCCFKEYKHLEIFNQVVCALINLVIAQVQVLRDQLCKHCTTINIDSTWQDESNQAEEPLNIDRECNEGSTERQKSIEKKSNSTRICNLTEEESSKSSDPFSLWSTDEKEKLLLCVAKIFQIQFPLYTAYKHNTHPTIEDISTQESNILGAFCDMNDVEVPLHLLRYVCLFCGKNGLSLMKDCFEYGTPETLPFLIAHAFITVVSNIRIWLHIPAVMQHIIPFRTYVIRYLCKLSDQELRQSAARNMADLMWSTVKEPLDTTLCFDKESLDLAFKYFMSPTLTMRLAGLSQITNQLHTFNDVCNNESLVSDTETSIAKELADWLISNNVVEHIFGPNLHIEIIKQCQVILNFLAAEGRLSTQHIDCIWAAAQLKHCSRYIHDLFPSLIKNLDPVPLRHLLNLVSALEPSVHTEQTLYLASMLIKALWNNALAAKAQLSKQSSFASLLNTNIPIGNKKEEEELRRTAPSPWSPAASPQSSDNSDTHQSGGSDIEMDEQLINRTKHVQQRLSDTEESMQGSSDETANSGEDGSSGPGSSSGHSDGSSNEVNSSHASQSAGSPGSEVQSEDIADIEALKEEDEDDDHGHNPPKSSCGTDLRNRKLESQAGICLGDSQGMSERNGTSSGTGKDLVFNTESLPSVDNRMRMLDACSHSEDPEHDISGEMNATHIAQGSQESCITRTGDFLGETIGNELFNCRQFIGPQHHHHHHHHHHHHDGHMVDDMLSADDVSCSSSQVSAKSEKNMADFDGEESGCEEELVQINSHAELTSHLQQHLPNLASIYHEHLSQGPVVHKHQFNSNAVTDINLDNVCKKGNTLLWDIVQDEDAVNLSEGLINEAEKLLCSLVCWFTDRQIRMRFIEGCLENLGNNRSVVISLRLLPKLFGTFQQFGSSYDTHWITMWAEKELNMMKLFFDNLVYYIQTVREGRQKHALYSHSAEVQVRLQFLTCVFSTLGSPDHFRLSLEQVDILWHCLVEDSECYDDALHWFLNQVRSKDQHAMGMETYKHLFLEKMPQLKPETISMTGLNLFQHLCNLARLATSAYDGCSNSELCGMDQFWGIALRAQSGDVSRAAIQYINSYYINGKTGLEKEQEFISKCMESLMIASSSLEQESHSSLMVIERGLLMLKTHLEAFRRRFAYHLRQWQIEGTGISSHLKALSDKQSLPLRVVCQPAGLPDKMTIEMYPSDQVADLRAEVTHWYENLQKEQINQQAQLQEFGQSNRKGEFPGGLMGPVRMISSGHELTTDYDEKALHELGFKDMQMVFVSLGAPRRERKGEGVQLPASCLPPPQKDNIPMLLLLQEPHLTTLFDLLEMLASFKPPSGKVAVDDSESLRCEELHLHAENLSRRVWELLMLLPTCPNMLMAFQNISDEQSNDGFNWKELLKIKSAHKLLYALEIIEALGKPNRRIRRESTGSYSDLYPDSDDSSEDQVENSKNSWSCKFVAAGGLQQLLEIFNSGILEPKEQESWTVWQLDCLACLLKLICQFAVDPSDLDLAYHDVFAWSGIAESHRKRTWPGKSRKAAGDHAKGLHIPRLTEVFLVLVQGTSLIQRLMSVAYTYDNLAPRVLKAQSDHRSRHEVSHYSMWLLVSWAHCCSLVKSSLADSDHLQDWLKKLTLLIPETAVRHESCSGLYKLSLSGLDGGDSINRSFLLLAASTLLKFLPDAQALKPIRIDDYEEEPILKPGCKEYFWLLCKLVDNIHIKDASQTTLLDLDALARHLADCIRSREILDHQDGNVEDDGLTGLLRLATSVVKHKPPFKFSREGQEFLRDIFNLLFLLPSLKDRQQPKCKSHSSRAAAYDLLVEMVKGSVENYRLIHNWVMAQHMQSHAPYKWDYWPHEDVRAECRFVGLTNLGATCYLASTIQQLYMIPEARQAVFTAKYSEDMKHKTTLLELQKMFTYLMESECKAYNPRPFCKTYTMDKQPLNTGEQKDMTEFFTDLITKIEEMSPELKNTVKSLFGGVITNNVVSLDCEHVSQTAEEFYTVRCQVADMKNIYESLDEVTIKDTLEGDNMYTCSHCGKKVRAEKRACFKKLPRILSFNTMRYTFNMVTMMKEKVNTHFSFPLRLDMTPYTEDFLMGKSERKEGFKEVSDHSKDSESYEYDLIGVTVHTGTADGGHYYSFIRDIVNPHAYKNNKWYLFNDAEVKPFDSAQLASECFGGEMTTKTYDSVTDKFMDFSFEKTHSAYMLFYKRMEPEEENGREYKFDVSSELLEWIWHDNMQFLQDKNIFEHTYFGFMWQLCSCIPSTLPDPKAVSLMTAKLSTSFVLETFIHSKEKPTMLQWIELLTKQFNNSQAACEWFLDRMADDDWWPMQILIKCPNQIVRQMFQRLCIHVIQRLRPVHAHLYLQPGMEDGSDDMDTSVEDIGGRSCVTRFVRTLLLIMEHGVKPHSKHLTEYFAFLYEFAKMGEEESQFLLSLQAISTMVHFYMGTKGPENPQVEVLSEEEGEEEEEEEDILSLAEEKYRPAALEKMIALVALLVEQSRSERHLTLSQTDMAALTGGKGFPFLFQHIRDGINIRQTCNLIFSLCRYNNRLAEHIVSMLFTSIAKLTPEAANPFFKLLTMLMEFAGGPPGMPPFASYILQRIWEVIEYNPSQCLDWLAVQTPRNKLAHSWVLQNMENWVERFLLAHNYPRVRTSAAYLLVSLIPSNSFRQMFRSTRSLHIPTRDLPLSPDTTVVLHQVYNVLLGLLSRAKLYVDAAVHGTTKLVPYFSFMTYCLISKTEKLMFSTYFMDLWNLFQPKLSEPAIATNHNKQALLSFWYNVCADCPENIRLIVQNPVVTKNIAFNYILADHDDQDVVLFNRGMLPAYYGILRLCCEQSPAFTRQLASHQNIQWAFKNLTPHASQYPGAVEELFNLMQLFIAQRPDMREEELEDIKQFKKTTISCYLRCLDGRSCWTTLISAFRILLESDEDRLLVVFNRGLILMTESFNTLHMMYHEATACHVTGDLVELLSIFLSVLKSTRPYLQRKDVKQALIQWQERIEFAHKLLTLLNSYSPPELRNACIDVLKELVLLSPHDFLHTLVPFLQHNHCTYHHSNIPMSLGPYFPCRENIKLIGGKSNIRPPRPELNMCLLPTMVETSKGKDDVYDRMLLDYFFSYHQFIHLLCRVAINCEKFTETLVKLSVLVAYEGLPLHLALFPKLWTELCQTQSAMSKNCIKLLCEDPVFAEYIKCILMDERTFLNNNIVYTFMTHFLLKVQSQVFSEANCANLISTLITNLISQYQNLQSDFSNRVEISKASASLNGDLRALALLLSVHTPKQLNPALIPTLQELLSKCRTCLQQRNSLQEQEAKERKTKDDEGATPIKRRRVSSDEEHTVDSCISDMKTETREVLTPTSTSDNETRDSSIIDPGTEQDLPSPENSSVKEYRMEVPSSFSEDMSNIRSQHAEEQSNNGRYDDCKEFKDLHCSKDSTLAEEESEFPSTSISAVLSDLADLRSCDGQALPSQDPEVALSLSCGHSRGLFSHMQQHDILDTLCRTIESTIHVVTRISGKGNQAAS
In short: (§1)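 HEK293T lysate (495 µg per sample, in Tris/CHAPS/IGEPAL buffer with protease inhibitors) was exposed in triplicate for 3 h to fragment at 200 µM or to vehicle, then to Biotin-Ahx-Ub-VS at 0.5 µM final for 1 h. Labelled DUBs were enriched on NeutrAvidin, digested with LysC and trypsin, and analysed by diaPASEF LC-MS/MS. Spectronaut label-free quantities were normalised to the global median, and values are average log2 ratios of fragment over vehicle from an unpaired t-test. Only proteins with ≥2 unique peptides were used.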

USP36 = molecular target: T1, USP36 (UniProt Q9P275)
T1 sequence (whole entry): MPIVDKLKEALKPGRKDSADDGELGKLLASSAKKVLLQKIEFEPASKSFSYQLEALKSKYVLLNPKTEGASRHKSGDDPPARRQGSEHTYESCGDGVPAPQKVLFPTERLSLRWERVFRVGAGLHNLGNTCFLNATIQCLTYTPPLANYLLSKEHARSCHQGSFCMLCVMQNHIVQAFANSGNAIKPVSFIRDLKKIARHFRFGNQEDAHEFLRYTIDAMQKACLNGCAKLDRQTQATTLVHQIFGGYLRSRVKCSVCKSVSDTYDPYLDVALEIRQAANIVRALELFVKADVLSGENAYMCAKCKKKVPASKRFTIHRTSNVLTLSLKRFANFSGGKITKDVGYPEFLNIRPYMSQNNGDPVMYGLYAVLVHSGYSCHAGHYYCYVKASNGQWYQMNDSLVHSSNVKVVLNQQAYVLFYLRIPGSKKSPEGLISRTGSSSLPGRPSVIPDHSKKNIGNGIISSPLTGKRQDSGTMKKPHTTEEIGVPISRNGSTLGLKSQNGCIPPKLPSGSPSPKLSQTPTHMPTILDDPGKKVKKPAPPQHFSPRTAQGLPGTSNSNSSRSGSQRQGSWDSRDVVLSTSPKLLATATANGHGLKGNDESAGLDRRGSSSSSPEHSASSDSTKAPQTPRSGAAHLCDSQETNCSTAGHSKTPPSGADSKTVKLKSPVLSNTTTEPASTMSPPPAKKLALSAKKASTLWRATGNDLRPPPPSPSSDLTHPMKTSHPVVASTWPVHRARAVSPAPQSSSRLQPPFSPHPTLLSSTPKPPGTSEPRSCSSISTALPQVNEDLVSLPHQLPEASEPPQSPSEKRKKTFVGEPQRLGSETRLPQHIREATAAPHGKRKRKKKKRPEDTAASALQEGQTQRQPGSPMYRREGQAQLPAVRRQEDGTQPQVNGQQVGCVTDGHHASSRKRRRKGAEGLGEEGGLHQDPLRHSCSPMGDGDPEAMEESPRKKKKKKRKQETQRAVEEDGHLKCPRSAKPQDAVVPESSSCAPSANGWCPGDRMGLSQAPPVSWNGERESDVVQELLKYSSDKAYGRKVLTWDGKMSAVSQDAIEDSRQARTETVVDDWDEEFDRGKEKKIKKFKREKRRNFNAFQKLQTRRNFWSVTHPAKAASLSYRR
In short: as §1

USP38 = molecular target: T2, USP38 (UniProt Q8NB14)
T2 sequence (whole entry): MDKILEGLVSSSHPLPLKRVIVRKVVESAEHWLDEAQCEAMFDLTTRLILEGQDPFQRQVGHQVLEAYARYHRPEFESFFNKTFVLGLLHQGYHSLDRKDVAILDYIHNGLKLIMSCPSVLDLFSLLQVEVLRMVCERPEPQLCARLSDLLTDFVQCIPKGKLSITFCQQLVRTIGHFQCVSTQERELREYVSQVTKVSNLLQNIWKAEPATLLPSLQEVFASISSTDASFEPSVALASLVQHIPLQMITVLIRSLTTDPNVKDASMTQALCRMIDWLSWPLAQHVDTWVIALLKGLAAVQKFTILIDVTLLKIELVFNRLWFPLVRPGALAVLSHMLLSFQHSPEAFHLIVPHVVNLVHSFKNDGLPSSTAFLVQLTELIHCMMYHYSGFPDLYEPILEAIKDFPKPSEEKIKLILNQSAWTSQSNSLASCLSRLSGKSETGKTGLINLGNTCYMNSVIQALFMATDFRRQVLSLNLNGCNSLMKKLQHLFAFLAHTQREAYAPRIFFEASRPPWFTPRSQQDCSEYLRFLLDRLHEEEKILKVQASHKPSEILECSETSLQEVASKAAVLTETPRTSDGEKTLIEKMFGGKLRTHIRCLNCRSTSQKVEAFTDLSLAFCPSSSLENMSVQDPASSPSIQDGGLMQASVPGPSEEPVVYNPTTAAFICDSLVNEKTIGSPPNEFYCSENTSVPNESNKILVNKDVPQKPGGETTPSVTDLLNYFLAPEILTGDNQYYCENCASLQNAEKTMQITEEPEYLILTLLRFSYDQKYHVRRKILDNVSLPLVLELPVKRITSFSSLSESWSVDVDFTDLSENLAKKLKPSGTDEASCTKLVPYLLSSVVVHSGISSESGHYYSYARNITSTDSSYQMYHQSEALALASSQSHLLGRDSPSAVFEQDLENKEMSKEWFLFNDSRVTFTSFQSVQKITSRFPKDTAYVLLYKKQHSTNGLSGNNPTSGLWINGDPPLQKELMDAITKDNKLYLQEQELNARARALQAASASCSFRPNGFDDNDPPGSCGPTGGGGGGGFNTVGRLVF
In short: as §1

USP39 = molecular target: T3, USP39 (UniProt Q53GS9)
T3 sequence (whole entry): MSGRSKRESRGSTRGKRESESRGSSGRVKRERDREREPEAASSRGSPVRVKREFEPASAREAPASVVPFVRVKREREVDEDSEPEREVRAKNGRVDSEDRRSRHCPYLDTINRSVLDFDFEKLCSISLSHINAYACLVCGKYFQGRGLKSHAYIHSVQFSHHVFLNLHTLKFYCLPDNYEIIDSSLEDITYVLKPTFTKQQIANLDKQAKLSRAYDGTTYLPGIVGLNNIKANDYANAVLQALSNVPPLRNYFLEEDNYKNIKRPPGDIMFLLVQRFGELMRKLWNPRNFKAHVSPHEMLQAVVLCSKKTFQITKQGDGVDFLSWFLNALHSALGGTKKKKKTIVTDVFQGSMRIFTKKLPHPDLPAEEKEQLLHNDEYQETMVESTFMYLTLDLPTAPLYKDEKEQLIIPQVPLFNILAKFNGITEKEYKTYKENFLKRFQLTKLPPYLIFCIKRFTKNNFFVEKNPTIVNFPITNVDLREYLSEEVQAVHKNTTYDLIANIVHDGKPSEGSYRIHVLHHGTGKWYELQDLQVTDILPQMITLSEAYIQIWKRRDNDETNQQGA
In short: as §1

USP4 = molecular target: T4, USP4 (UniProt Q13107)
T4 sequence (whole entry): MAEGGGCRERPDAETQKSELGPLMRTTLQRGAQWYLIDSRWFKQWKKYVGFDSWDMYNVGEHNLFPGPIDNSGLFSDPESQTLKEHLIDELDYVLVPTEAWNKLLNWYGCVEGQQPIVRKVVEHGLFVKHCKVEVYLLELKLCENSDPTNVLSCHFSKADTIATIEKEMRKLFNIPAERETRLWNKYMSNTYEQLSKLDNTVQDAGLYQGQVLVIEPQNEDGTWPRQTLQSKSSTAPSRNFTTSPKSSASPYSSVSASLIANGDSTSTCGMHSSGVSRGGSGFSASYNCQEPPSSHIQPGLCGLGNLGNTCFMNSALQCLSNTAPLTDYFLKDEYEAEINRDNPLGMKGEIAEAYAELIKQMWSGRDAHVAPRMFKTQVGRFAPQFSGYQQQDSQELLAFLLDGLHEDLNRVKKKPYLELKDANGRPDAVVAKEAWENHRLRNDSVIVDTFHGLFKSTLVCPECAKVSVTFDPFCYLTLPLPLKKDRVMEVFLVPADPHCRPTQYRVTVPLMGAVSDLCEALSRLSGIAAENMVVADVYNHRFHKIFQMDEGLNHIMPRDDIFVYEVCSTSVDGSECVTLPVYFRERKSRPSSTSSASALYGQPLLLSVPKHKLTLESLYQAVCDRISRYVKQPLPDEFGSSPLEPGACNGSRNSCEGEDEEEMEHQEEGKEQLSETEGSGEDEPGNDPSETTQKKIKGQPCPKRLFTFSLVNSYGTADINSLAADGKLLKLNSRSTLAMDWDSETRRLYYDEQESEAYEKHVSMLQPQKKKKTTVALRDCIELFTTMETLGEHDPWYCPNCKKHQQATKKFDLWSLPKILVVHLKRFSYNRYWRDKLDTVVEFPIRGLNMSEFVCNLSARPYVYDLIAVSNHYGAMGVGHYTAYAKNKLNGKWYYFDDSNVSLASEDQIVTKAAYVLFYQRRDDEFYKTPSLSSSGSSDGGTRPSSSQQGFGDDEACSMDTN
In short: as §1

Measured: log2 ratio of Biotin-Ahx-Ub-VS probe labelling

Cc1cccc(NC(=O)[C@@H]2CCCN2C(=O)CCl)n1
inactive: USP34 0.0425 | USP36 -0.0946 | USP38 -0.0719 | USP39 0.179 | USP4 -0.0817
